Source: PubChem BioAssay AID1159580 (chemical genetic matrix, 2015)
Out of some 5,500 compounds screened, about 2,000 (36%) were called active. About 18% were inconclusive and are not listed. No stated cut-off is given here; in the data, active means normalized growth mostly below about 0.91 (no sharp cut-off); inconclusive means no clear call, values can overlap the other calls; inactive means mostly above about 0.92. Some of the results follow.

Assay: chemical genetic growth profiling, strain panel (AID 1159580);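 further: tested at 20 µM; growth read once vehicle control cultures reached saturation at 30 °C; 1 = growth at the plate median or of vehicle wells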
Settings: growth OD

Measured: normalized growth

CC1CCC2(OC1)OC1CC3C4CC[C@H]5C[C@@H](O)CC[C@]5(C)C4CC(=O)[C@]3(C)C1C2C (some centres not stated)
inactive: S. cerevisiae deletion strains, locus YJR075W, strain HOC1, stronger effect = lower value 1.01 | S. cerevisiae deletion strains, locus YKL009W, strain mrt4, stronger effect = lower value 0.965 | S. cerevisiae deletion strains, locus YKL068W, stronger effect = lower value 0.992 | S. cerevisiae deletion strains, locus YKL085W, strain MDH1 (second series), stronger effect = lower value 0.989 | S. cerevisiae deletion strains, locus YKL085W, strain MDH1, stronger effect = lower value 0.989 | S. cerevisiae deletion strains, locus YKL160W, strain elf1, stronger effect = lower value 1.01 | S. cerevisiae deletion strains, locus YKL190W, strain CNB1, stronger effect = lower value 1.01 | S. cerevisiae deletion strains, locus YKR001C, strain vps1, stronger effect = lower value 0.98 | S. cerevisiae deletion strains, locus YKR026C, strain gcn3, stronger effect = lower value 1.02 | S. cerevisiae deletion strains, locus YKR091W, strain srl3, stronger effect = lower value 1.01 | S. cerevisiae deletion strains, locus YLL001W, strain dnm1, stronger effect = lower value 0.987 | S. cerevisiae deletion strains, locus YLL026W, stronger effect = lower value 1.01 | S. cerevisiae deletion strains, locus YLL041C, strain sdh2, stronger effect = lower value 1 | S. cerevisiae deletion strains, locus YLR027C, strain aat2, stronger effect = lower value 1 | S. cerevisiae deletion strains, locus YLR039C, strain RIC1, stronger effect = lower value 0.972 | S. cerevisiae deletion strains, locus YLR058C, strain SHM2, stronger effect = lower value 1.01 | S. cerevisiae deletion strains, locus YLR102C, strain apc9, stronger effect = lower value 0.982 | S. cerevisiae deletion strains, locus YLR113W, strain HOG1, stronger effect = lower value 0.97 | S. cerevisiae deletion strains, locus YLR221C, strain rsa3, stronger effect = lower value 0.994 | S. cerevisiae deletion strains, locus YLR258W, strain gsy2, stronger effect = lower value 0.995 | S. cerevisiae deletion strains, locus YLR262C, strain YPT6 (second series), stronger effect = lower value 0.97 | S. cerevisiae deletion strains, locus YLR262C, strain YPT6, stronger effect = lower value 0.993 | S. cerevisiae deletion strains, locus YLR268W, strain sec22, stronger effect = lower value 0.952 | S. cerevisiae deletion strains, locus YLR320W, strain mms22, stronger effect = lower value 0.975 | S. cerevisiae deletion strains, locus YLR330W, strain CHS5, stronger effect = lower value 1.02 | S. cerevisiae deletion strains, locus YLR342W, strain FKS1 (second series), stronger effect = lower value 1.06 | S. cerevisiae deletion strains, locus YLR342W, strain FKS1, stronger effect = lower value 1 | S. cerevisiae deletion strains, locus YLR357W, strain rsc2, stronger effect = lower value 0.992 | S. cerevisiae deletion strains, locus YLR370C, strain arc18, stronger effect = lower value 1.02 | S. cerevisiae deletion strains, locus YLR371W, strain rom2, stronger effect = lower value 0.976 | S. cerevisiae deletion strains, locus YLR384C, strain iki3, stronger effect = lower value 1.02 | S. cerevisiae deletion strains, locus YLR418C, strain cdc73, stronger effect = lower value 0.934 | S. cerevisiae deletion strains, locus YML016C, strain PPZ1, stronger effect = lower value 1.01 | S. cerevisiae deletion strains, locus YML032C, strain rad52, stronger effect = lower value 0.965 | S. cerevisiae deletion strains, locus YML120C, strain ndi1, stronger effect = lower value 1 | S. cerevisiae deletion strains, locus YML124C, strain tub3, stronger effect = lower value 0.981 | S. cerevisiae deletion strains, locus YMR058W, strain fet3, stronger effect = lower value 1.03 | S. cerevisiae deletion strains, locus YMR078C, strain ctf18, stronger effect = lower value 1.01 | S. cerevisiae deletion strains, locus YMR125W, strain sto1, stronger effect = lower value 1.04 | S. cerevisiae deletion strains, locus YMR129W, stronger effect = lower value 1.03 | S. cerevisiae deletion strains, locus YMR205C, strain PFK2, stronger effect = lower value 1 | S. cerevisiae deletion strains, locus YMR223W, strain ubp8, stronger effect = lower value 0.999 | S. cerevisiae deletion strains, locus YMR231W, strain pep5, stronger effect = lower value 1.02 | S. cerevisiae deletion strains, locus YMR263W, strain SAP30, stronger effect = lower value 1.01 | S. cerevisiae deletion strains, locus YMR307W, strain GAS1, stronger effect = lower value 1.01 | S. cerevisiae deletion strains, locus YNL067W, strain RPL9B, stronger effect = lower value 0.991 | S. cerevisiae deletion strains, locus YNL071W, strain lat1, stronger effect = lower value 1.02 | S. cerevisiae deletion strains, locus YNL128W, strain TEP1, stronger effect = lower value 1.01 | S. cerevisiae deletion strains, locus YNL153C, strain GIM3, stronger effect = lower value 0.992 | S. cerevisiae deletion strains, locus YNL183C, strain NPR1, stronger effect = lower value 0.943 | S. cerevisiae deletion strains, locus YNL209W, strain ssb2, stronger effect = lower value 1.01 | S. cerevisiae deletion strains, locus YNL233W, strain BNI4, stronger effect = lower value 0.998 | S. cerevisiae deletion strains, locus YNL248C, strain rpa49, stronger effect = lower value 1.02 | S. cerevisiae deletion strains, locus YNL250W, strain rad50, stronger effect = lower value 0.98 | S. cerevisiae deletion strains, locus YNL271C, strain bni1, stronger effect = lower value 0.979 | S. cerevisiae deletion strains, locus YNL298W, strain CLA4, stronger effect = lower value 0.983 | S. cerevisiae deletion strains, locus YNL307C, strain MCK1, stronger effect = lower value 0.982 | S. cerevisiae deletion strains, locus YNL322C, strain KRE1 (second series), stronger effect = lower value 1.01 | S. cerevisiae deletion strains, locus YNL322C, strain KRE1, stronger effect = lower value 1.01 | S. cerevisiae deletion strains, locus YNR049C, strain mso1, stronger effect = lower value 1 | S. cerevisiae deletion strains, locus YNR052C, strain pop2, stronger effect = lower value 0.982 | S. cerevisiae deletion strains, locus YOL006C, strain TOP1, stronger effect = lower value 1.01 | S. cerevisiae deletion strains, locus YOL012C, strain htz1 0.834 | S. cerevisiae deletion strains, locus YOL147C, strain pex11, stronger effect = lower value 0.993 | S. cerevisiae deletion strains, locus YOR001W, strain rrp6, stronger effect = lower value 0.983 | S. cerevisiae deletion strains, locus YOR061W, strain CKA2, stronger effect = lower value 1.01 | S. cerevisiae deletion strains, locus YOR069W, strain VPS5, stronger effect = lower value 1.01 | S. cerevisiae deletion strains, locus YOR070C, strain gyp1, stronger effect = lower value 1.01 | S. cerevisiae deletion strains, locus YOR080W, strain dia2, stronger effect = lower value 1.04 | S. cerevisiae deletion strains, locus YOR083W, strain WHI5, stronger effect = lower value 0.957 | S. cerevisiae deletion strains, locus YOR106W, strain vam3, stronger effect = lower value 1.02 | S. cerevisiae deletion strains, locus YOR136W, strain idh2, stronger effect = lower value 0.995 | S. cerevisiae deletion strains, locus YOR144C, strain elg1, stronger effect = lower value 0.989 | S. cerevisiae deletion strains, locus YOR184W, strain ser1, stronger effect = lower value 0.96 | S. cerevisiae deletion strains, locus YOR231W, strain MKK1, stronger effect = lower value 0.963 | S. cerevisiae deletion strains, locus YOR265W, strain rbl2, stronger effect = lower value 1.01 | S. cerevisiae deletion strains, locus YOR270C, strain vph1, stronger effect = lower value 1.02 | S. cerevisiae deletion strains, locus YOR290C, strain snf2, stronger effect = lower value 1.03 | S. cerevisiae deletion strains, locus YOR316C, strain cot1, stronger effect = lower value 0.991 | S. cerevisiae deletion strains, locus YPL051W, strain arl3, stronger effect = lower value 1.02 | S. cerevisiae deletion strains, locus YPL055C, strain LGE1, stronger effect = lower value 1.02 | S. cerevisiae deletion strains, locus YPL078C, strain atp4, stronger effect = lower value 1.06 | S. cerevisiae deletion strains, locus YPL106C, strain sse1, stronger effect = lower value 1.02 | S. cerevisiae deletion strains, locus YPL240C, strain hsp82, stronger effect = lower value 1.01 | S. cerevisiae deletion strains, locus YPL241C, strain CIN2, stronger effect = lower value 1.01 | S. cerevisiae deletion strains, locus YPL256C, strain CLN2, stronger effect = lower value 0.963 | S. cerevisiae deletion strains, locus YPR119W, strain clb2, stronger effect = lower value 0.989 | S. cerevisiae deletion strains, locus YPR141C, strain kar3, stronger effect = lower value 0.986 | S. cerevisiae deletion strains, locus YPR163C, strain tif3, stronger effect = lower value 0.98 | S. cerevisiae deletion strains, locus YPR167C, strain met16, stronger effect = lower value 0.99 | S. cerevisiae deletion strains, strain wtn01, stronger effect = lower value 0.96 | S. cerevisiae strains, strain wild type, stronger effect = lower value 1.01
